A short description of experiment [1]: ATG_GLI_CIS: Attagene CIS-FACTORIAL HepG2 Assay for human Zinc Finger Protein GLI1 (AID 2282945). Conditions: HepG2, Attagene cis-factorial reporter mRNA, GLI element; actives raise or lower the signal. Summed up: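 Transiently transfected HepG2 cells report endogenous transcription factor activity via cis-element-driven reporter units. After 24 h compound exposure, reporter mRNA was measured by RT-PCR with capillary electrophoresis; bidirectional fitting against DMSO baseline.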

The nature of experiment [2]: ATG_GRE_CIS: Attagene CIS-FACTORIAL HepG2 Assay for human Glucocorticoid Response Elements (GRE) (AID 2282947). Conditions: HepG2 GRE cis-reporter, Attagene multiplex mRNA; actives raise or lower the signal. The procedure, abridged:
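Read-out: fluorescent reporter-transcript fragments separated by capillary electrophoresis after RT-PCR. Transiently transfected HepG2 cells carrying cis-element-driven reporter units were dosed for 24 h; gain or loss of signal fitted against DMSO control.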

Experiment [3] can be described thus: ATG_ISRE_CIS: Attagene CIS-FACTORIAL HepG2 Assay for human Interferon Regulatory Factor 1 (IRF1) binding to an Interferon-Stimulated Response Element (ISRE) (AID 2282948). Conditions: HepG2 ISRE cis-reporter (Attagene), mRNA transcription readout; actives raise or lower the signal. Summed up: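 Multiplexed mRNA reporter readout in human liver HepG2 cells: cis-element-driven reporters transfected, compound added for 24 h, transcripts amplified, fluorescently labelled and sized by capillary electrophoresis; curve fitting bidirectional against DMSO.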

Experiment [4] in a line: ATG_M_32_CIS: Attagene CIS-FACTORIAL HepG2 Assay for M32 Transcription Factor (Internal Marker) (AID 2282949).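 Also: background control marker of the multiplexed CIS panel rather than a real target.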 As to conditions: HepG2 Attagene cis-factorial M32 reporter, mRNA; actives raise or lower the signal. Summed up: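 Using DMSO as baseline, bidirectional curve fits were applied to reporter mRNA signals. These came from transiently transfected HepG2 cells exposed for 24 h, with RNA analysed by RT-PCR, FAM primer extension, HpaI digestion and CE.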

Experiment [5] can be described thus: ATG_M_06_CIS: Attagene CIS-FACTORIAL HepG2 Assay for M06 Transcription Factor (Internal Marker) (AID 2282950). As to conditions: HepG2 Attagene CIS-FACTORIAL M06 internal marker reporter; actives raise or lower the signal. Summed up:
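Terse: HepG2, transient MRTU transfection (FuGene 6), 24 h dosing; total RNA, oligo(dT) RT, PCR, FAM label, HpaI cut, capillary electrophoresis; bidirectional fit vs DMSO baseline; background-control endpoint.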

The target in experiment [6] is Hypoxia-inducible factor 1-alpha (Homo sapiens) (UniProt Q16665). In words: ATG_HIF1a_CIS: Attagene CIS-FACTORIAL HepG2 Assay for human Hypoxia Inducible Factor 1 (HIF1A) (AID 2282951). As to conditions: HepG2 Attagene cis-factorial HIF1a reporter transcription; actives raise or lower the signal. The procedure, abridged: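 After 24 h chemical exposure of reporter-transfected HepG2 cells, reporter cDNA was PCR-amplified, labelled by 6-FAM primer extension (2 min 95 C, 20 s 68 C, 10 min 72 C), HpaI-cut (2 h, 37 C) and analysed by CE.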

Experiment [7] has as its target Hepatocyte nuclear factor 6 (Homo sapiens) (UniProt Q9UBC0). In words: ATG_HNF6_CIS: Attagene CIS-FACTORIAL HepG2 Assay for human Hepatocyte Nuclear Factor 6 (HNF6) (AID 2282952). Conditions: HepG2 Attagene cis-factorial HNF6 reporter transcription; actives raise or lower the signal. Summed up:
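Endogenous transcription factor activity in human HepG2 liver cells was captured through cis-regulated reporter constructs. After 24 h treatment, reporter mRNA was measured by RT-PCR with capillary electrophoresis, and activity was fitted in both directions relative to DMSO.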

Experiment [8] deals with Heat shock factor protein 1 (Homo sapiens) (UniProt Q00613). In words: ATG_HSE_CIS: Attagene CIS-FACTORIAL HepG2 Assay for human Heat Shock Transcription Factor 1 (HSE) (AID 2282953). Conditions: HepG2 HSE cis-reporter, Attagene RNA transcription; actives raise or lower the signal. The procedure, abridged: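 Read-out: fluorescence of reporter-specific RT-PCR fragments separated by capillary electrophoresis. HepG2 carrying transfected cis-element reporter units; 24 h dosing; activity fitted in both directions relative to DMSO baseline.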

Experiment [9] is described as follows: ATG_MRE_CIS: Attagene CIS-FACTORIAL HepG2 Assay for human Metal Responsive Element (MRE) (AID 2282954). Conditions: HepG2 MRE cis-reporter transcription, Attagene multiplex; actives raise or lower the signal. Summed up: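 RT-PCR/capillary electrophoresis readout of reporter mRNA, 24 h post-dosing, in HepG2 cells transfected with multiplexed cis-regulated reporter constructs. Gain or loss of signal fitted bidirectionally against DMSO baseline.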

The nature of experiment [10]: ATG_PBREM_CIS: Attagene CIS-FACTORIAL HepG2 Assay for human Phenobarbital-responsive Enhancer Module (PBREM) (AID 2282955). Conditions: HepG2 PBREM cis-reporter, Attagene multiplexed transcription; actives raise or lower the signal. Summed up: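 Measures endogenous factor action on a phenobarbital-responsive enhancer module. HepG2 transiently carrying cis reporters, 24 h treatment, mRNA read-out by RT-PCR plus capillary electrophoresis.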

Experiment [11] addresses Paired box protein Pax-6 (Homo sapiens) (UniProt P26367). Description: ATG_Pax6_CIS: Attagene CIS-FACTORIAL HepG2 Assay for human Paired Box 6 (PAX6) (AID 2282956). Conditions: HepG2 CIS-FACTORIAL PAX6 reporter transcription, RNA readout; actives raise or lower the signal. The procedure, abridged:
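Fluorescent RT-PCR products separated by capillary electrophoresis report PAX6-linked promoter mRNA in HepG2 cells 24 h post-dose. Curves fitted bidirectionally, DMSO as negative control.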

Experiment [12] in a line: ATG_PXRE_CIS: Attagene CIS-FACTORIAL HepG2 Assay for human Pregnane X Receptor Element (PXRE) (AID 2282957). As to conditions: HepG2 Attagene CIS-FACTORIAL PXRE reporter, mRNA; actives raise or lower the signal. Summed up: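 Endogenous transcription factor activity in HepG2 was gauged through induction of reporter mRNA driven by a cis-regulating promoter element, sampled 24 h post-treatment. Activity was fitted in both directions against DMSO negative control.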

Experiment [13] is described as follows: ATG_PPRE_CIS: Attagene CIS-FACTORIAL HepG2 Assay for human Peroxisome Proliferator-activated Response Element (PPRE) (AID 2282958). As to conditions: HepG2 PPRE cis-element reporter, Attagene transcription factor profiling; actives raise or lower the signal. Summed up:
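PPRE activity in HepG2: transient cis-reporter transfection, 24 h compound incubation, reporter mRNA by RT-PCR and CE fluorescence; gain/loss fitted against DMSO.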

Experiment [14] in a line: ATG_RORE_CIS: Attagene CIS-FACTORIAL HepG2 Assay for human RAR-related Orphan Receptor Element (RORE) (AID 2282959). Conditions: HepG2 Attagene cis-factorial RORE reporter, mRNA; actives raise or lower the signal. Summed up:
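A 24-hour exposure of transfected HepG2 hepatoma cells precedes RNA isolation and reporter RT-PCR. Labeled products are digested with HpaI and resolved by capillary electrophoresis, with gain or loss of signal scored relative to DMSO.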

A short description of experiment [15]: ATG_Sox_CIS: Attagene CIS-FACTORIAL HepG2 Assay for human SRY-box transcription factor (SOX) (AID 2282960). Conditions: HepG2 Attagene cis-factorial SOX reporter, mRNA; actives raise or lower the signal. Summed up: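 HepG2, cis reporter units, 24 h exposure. Reporter mRNA: RT-PCR → FAM labelling → HpaI → CE fluorescence. Bidirectional fit vs DMSO.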
Experiment [16] addresses Transcription factor Sp1 (Homo sapiens) (UniProt P08047). In words: ATG_Sp1_CIS: Attagene CIS-FACTORIAL HepG2 Assay for human Specificity Protein 1 (Sp1) (AID 2282961). Conditions: HepG2 Sp1 cis-reporter transcription, actives raise or lower the signal. The procedure, abridged: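 Liver-derived HepG2 cells, cis-element reporter library, 24 h treatment; RNA isolated, cDNA amplified with reporter-specific primers, FAM-labeled fragments sized on capillary analyzer. DMSO baseline, bidirectional curve fit.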

Experiment [17] in a line: ATG_SREBP_CIS: Attagene CIS-FACTORIAL HepG2 Assay for human Sterol Regulatory Element Binding (SREBP) (AID 2282962). Conditions: HepG2 Attagene cis-factorial SREBP reporter, mRNA; actives raise or lower the signal. Summed up:
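Endogenous factor activity is measured in HepG2 through multiplexed reporter units under cis-element control. Following a 24 h incubation, reporter transcripts are reverse-transcribed, PCR-amplified and sized by capillary electrophoresis; activity is fitted in both directions relative to DMSO.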

The target in experiment [18] is Signal transducer and activator of transcription 3 (Homo sapiens) (UniProt P40763). Description: ATG_STAT3_CIS: Attagene CIS-FACTORIAL HepG2 Assay for human Signal Transducer and Activator of Transcription 3 (STAT3) (AID 2282963). As to conditions: HepG2, Attagene cis-factorial STAT3 reporter transcription; actives raise or lower the signal. Summed up: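 Readout: fluorescent reporter mRNA fragments resolved by capillary electrophoresis. Setup: HepG2 transfected with MRTUs reporting endogenous transcription-factor activity, dosed 24 h. Gain or loss of signal fitted bidirectionally against DMSO control.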

Experiment [19] is described as follows: ATG_TA_CIS: Attagene CIS-FACTORIAL HepG2 Assay for human TA Basal Promoter (AID 2282964). Conditions: HepG2 Attagene CIS-factorial TA basal promoter reporter; actives raise or lower the signal. The procedure, abridged: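 Transfected HepG2, 24 h compound exposure; RNA → RT-PCR → FAM primer extension → HpaI cut → CE fluorescence. Gain/loss-of-signal fitted against DMSO negative control. Background-control readout.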

Experiment [20] has as its target Bile acid receptor (Homo sapiens) (UniProt Q96RI1). Description: ATG_IR1_CIS: Attagene CIS-FACTORIAL HepG2 Assay for human Nuclear Receptor Subfamily 1 Group H Member 4 (NR1H4), IR1 submotif (AID 2282946). As to conditions: IR1 reporter transcription, actives raise or lower the signal. The procedure, abridged:
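Fluorescence of capillary-separated, HpaI-digested RT-PCR reporter products gave IR1-element mRNA induction in HepG2 cells 24 h after dosing. Endogenous transcription factors drove the cis-regulated reporters; activity was fitted bidirectionally against DMSO.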

Activity calls are given as the source filed them. The calls were made as follows: active = hit-call score of the fitted dose curve at least 0.9, where 1 is the maximum; inactive = score below 0.9.

Sequence of Transcription factor Sp1 (Homo sapiens) (P08047 whole entry, looked up, the tested form may be a part): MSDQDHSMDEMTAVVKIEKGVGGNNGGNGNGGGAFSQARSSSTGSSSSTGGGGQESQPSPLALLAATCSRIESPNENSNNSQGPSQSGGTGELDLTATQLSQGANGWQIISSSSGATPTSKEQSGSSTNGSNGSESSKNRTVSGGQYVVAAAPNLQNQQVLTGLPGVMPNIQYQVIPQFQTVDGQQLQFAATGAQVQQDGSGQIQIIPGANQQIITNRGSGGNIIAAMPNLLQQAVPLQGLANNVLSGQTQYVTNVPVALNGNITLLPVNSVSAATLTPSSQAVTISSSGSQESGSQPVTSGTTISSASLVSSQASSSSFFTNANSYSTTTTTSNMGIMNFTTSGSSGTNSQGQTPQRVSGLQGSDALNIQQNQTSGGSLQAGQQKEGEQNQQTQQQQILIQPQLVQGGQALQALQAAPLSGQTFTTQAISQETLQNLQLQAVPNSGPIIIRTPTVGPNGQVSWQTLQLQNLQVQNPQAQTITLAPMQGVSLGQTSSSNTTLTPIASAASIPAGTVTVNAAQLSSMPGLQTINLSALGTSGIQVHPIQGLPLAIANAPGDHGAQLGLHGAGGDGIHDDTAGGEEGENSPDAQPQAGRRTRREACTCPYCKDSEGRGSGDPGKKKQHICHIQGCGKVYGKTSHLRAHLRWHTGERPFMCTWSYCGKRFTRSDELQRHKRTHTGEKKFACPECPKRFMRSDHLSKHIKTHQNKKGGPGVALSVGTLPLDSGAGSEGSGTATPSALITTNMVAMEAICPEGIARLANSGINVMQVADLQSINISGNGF
Sequence of Signal transducer and activator of transcription 3 (Homo sapiens) (P40763 whole entry, looked up, the tested form may be a part): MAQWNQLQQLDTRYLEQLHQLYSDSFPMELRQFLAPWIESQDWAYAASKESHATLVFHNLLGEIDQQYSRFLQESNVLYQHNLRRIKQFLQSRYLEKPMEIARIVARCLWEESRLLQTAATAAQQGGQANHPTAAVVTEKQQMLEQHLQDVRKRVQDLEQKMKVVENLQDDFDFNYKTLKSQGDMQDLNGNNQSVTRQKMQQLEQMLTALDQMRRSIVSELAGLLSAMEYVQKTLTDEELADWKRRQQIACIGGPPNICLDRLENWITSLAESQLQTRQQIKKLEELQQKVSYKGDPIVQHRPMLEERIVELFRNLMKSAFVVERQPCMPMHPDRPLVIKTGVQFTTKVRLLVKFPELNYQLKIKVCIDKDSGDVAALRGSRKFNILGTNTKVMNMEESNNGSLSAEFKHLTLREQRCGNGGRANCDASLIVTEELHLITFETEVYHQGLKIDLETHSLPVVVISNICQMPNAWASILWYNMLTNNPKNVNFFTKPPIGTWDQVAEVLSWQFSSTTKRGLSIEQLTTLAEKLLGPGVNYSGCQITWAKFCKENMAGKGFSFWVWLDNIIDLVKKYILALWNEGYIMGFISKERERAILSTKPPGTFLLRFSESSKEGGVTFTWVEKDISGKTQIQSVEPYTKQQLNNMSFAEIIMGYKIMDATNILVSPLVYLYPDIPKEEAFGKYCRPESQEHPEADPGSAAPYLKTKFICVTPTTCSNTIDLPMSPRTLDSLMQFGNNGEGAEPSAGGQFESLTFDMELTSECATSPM
Sequence of Hepatocyte nuclear factor 6 (Homo sapiens) (Q9UBC0 whole entry, looked up): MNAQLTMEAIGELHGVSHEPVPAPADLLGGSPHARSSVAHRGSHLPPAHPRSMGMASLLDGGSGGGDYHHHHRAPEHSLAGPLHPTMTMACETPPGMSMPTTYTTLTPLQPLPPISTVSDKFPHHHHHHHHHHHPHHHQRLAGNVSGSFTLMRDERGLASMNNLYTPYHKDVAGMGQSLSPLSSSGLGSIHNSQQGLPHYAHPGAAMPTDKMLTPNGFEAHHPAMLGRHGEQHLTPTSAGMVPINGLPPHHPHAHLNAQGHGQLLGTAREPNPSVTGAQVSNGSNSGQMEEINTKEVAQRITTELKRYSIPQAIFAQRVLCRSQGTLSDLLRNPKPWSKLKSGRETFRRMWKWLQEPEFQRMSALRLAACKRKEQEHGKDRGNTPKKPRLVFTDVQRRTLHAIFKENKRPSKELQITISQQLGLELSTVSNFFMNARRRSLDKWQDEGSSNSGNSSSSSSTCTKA
Sequence of Hypoxia-inducible factor 1-alpha (Homo sapiens) (Q16665 whole entry, looked up): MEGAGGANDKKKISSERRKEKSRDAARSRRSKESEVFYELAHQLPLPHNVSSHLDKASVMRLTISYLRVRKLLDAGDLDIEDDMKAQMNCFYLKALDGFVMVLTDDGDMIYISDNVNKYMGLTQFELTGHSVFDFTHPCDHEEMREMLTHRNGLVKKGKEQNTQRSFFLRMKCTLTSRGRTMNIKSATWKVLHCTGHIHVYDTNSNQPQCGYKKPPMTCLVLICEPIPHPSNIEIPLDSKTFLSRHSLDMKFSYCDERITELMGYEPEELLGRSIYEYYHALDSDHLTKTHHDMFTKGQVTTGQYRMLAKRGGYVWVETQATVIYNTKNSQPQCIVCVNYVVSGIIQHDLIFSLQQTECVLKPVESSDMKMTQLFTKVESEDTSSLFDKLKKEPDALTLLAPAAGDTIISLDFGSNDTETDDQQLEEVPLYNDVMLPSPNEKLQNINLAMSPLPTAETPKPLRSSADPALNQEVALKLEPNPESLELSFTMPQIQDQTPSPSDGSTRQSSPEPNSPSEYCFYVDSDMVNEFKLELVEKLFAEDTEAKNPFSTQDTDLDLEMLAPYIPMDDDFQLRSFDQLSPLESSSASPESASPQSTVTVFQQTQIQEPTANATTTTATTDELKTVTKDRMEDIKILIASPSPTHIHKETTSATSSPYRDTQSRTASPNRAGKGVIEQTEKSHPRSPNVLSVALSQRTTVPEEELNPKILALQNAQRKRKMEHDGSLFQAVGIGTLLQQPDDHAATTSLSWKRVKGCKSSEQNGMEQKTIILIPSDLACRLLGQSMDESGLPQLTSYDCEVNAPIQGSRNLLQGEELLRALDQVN
Sequence of Paired box protein Pax-6 (Homo sapiens) (P26367 whole entry, looked up): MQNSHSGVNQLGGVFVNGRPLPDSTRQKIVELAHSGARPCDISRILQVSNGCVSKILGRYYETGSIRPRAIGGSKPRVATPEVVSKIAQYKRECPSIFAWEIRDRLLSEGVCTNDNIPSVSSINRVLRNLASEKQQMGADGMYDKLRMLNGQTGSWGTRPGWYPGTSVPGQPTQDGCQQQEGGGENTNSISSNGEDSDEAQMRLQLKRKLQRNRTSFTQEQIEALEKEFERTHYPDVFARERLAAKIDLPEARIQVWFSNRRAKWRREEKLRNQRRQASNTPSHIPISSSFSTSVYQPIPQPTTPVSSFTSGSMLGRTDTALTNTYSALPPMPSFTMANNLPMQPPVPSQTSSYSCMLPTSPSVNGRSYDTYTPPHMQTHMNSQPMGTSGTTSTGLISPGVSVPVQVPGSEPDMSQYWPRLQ
Sequence of Heat shock factor protein 1 (Homo sapiens) (Q00613 whole entry, looked up, the tested form may be a part): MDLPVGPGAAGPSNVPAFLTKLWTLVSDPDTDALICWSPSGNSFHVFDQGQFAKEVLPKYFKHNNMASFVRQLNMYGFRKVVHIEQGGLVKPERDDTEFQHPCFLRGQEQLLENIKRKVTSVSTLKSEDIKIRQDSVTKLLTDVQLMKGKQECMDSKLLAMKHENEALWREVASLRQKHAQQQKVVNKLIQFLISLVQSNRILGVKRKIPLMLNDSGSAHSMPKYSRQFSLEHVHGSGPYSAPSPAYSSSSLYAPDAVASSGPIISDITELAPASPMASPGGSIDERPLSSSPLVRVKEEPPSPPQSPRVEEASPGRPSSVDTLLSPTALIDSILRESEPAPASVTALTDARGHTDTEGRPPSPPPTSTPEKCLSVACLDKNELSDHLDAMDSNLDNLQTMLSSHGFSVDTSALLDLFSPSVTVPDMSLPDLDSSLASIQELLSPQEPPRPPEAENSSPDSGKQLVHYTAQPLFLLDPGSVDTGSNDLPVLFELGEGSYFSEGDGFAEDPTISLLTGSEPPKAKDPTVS
Sequence of Bile acid receptor (Homo sapiens) (Q96RI1 whole entry, looked up): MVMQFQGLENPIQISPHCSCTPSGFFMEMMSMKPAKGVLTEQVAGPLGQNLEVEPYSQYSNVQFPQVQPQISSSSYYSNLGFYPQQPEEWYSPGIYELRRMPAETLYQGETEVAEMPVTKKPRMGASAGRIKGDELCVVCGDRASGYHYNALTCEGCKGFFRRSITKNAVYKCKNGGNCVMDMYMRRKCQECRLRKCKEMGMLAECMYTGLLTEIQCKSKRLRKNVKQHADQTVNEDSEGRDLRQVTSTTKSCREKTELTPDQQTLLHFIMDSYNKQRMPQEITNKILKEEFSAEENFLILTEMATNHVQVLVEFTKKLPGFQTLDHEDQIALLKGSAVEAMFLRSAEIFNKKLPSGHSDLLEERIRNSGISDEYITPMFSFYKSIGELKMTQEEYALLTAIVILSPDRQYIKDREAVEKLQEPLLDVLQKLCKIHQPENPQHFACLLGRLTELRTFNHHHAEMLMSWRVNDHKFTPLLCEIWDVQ

Consider `C=CC(F)(F)C(F)(F)C(F)(F)C(F)(F)C(F)(F)C(F)(F)C(F)(F)C(F)(F)F`, for which the result in experiment [1], in [2], in [3], in experiment [4], in experiment [5] and in experiment [6] was inactive. Also, the outcome in [7], in experiment [8], in experiment [9], in experiment [10], in [11] and in [12] was inactive. For the same compound, the result in experiment [13], in experiment [14], in experiment [15], in [16], in [17] and in experiment [18] was inactive. In addition, the outcome in [19] was inactive.
On to `C(=C(c1ccccc1)c1ccccc1)c1ccccc1`, for which the call in experiment [1], in [20], in experiment [2], in experiment [3], in experiment [4] and in experiment [5] was inactive. The compound was classed as inactive in experiment [6], in [7], in experiment [8], in experiment [9], in experiment [10] and in experiment [11]. The outcome in experiment [13], in [14], in experiment [15], in [16], in [17] and in [18] was inactive. Moreover, the compound was classed as inactive in [19].
In general, AC50 refers to the midpoint of the concentration-response curve, whichever way the signal moves. With `CCN(Cc1cccc(S(=O)(=O)O)c1)c1ccc(C(=C2C=CC(=[N+](CC)Cc3cccc(S(=O)(=O)O)c3)C=C2)c2ccc(O)cc2S(=O)(=O)[O-])cc1`, the outcome in [1], in [20], in [2], in [3], in [4] and in experiment [5] was inactive. Further, the result in experiment [6], in experiment [7], in experiment [8], in experiment [9], in [10] and in experiment [11] was inactive. Also, the outcome in experiment [14], in [15], in [16], in experiment [17], in experiment [18] and in experiment [19] was inactive. Further, in experiment [13], the AC50 was 17.8 µM (active).

Source of the values: PubChem BioAssay (EPA / NIEHS).
